Inconclusive results are not listed. The source made the active and inactive calls. The calls were made as follows, unless noted: active = hit-call score of the fitted dose curve at least 0.9, where 1 is the maximum; inactive = score below 0.9.
Columns and labels:
[1] = read-out: Monokine induced gamma interferon (MIG), CXCL9 (gene 4283); assay: BSK_3C_MIG: BioMAP Diversity Plus: 3C Assay for Monokine induced gamma interferon (MIG) Biomarker Activity (AID 2283021); conditions: primary human endothelial cells (HUVEC); actives raise or lower the signal
Method in brief: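 Read-out is ELISA detection of MIG on human umbilical vein endothelial cells, taken 24 h after dosing. Gain or loss of signal was scored relative to DMSO controls using bidirectional curve fitting.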

[2] = biological target: human Vitamin D Receptor (VDR), VDR (gene 7421) (UniProt P11473); assay: ATG_VDR_TRANS: Attagene TRANS-FACTORIAL HepG2 Assay for human Vitamin D Receptor (VDR) (AID 2283022; active = hit-call score of the fitted dose curve at least 0.9, where 1 is the maximum)
Method in brief: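 Fluorescence of labelled reporter cDNA fragments, resolved by capillary electrophoresis, gives mRNA induction after 24 h treatment of HepG2 cells carrying transfected Gal4-fusion reporter units. Activity is fitted in the positive direction with DMSO as baseline.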

[3] = BSK_3C_SRB: Viability Assessment in the BioMAP Diversity Plus: 3C Assay (AID 2283023); conditions: primary human endothelial cells (HUVEC);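 also: fitted both ways against DMSO so a hit may be signal rise or drop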
Method in brief: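 Cells were dosed with chemical, cultured 24 h, fixed with 10% TCA, stained with 0.1% SRB and read at 560 nm. Human umbilical vein endothelium was used; DMSO served as negative control and baseline.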

[4] = read-out: Matrix Metallopeptidase 1 (MMP1), MMP1 (gene 4312); assay: BSK_BE3C_MMP1: BioMAP Diversity Plus: BE3C Assay for Matrix Metallopeptidase 1 (MMP1) Biomarker Activity (AID 2283024); conditions: primary human bronchial epithelial cells; actives raise or lower the signal
Method in brief: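 Human bronchial epithelial cells (BE3C system) exposed to compound for 24 h; MMP1 then quantified by ELISA. Activity was fitted in both directions relative to DMSO.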

[5] = read-out: Pselectin, SELP (gene 6403); assay: BSK_4H_Pselectin: BioMAP Diversity Plus: 4H Assay for Pselectin Biomarker Activity (AID 2283026); conditions: primary human endothelial cells (HUVEC); actives raise or lower the signal
Method in brief: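 ELISA read-out of P-selectin on human umbilical vein endothelium after 24 h of dosing. Values derive from bidirectional fitting relative to DMSO. Parallel SRB protein staining flagged overt cytotoxicity.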

[6] = BSK_4H_SRB: Viability Assessment in the BioMAP Diversity Plus: 4H Assay (AID 2283027); conditions: primary human endothelial cells (HUVEC);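 also: cells exposed to compound for 24 h before staining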;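 as to AC50: curves fitted both ways versus DMSO so AC50 may be loss or gain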
Method in brief: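 Human umbilical vein endothelial cells, 24 h after chemical dosing; total protein measured by 0.1% sulforhodamine B staining after 10% TCA fixation, read at 560 nm. Bidirectional fitting against DMSO.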

[7] = BSK_BE3C_SRB: Viability Assessment in the BioMAP Diversity Plus: BE3C Assay (AID 2283028); conditions: primary human bronchial epithelial cells;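 as to AC50: fitted both ways so AC50 may mark signal gain or loss versus DMSO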
Method in brief: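 Overt cytotoxicity was assessed as total protein in confluent human primary bronchial epithelial cultures 24 h after chemical addition, using 0.1% sulforhodamine B staining read at 560 nm.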

[8] = read-out: Thrombomodulin, THBD (gene 7056); assay: BSK_3C_Thrombomodulin: BioMAP Diversity Plus: 3C Assay for Thrombomodulin Biomarker Activity (AID 2283029); conditions: primary human endothelial cells (HUVEC); actives raise or lower the signal
Method in brief: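 Read-out is ELISA of thrombomodulin on human umbilical vein endothelium 24 h after chemical dosing. Gain or loss of signal is scored relative to DMSO. Overt cytotoxicity is checked in parallel cultures by sulforhodamine B staining.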

[9] = read-out: Urokinase-type plasminogen activator receptor (uPAR), PLAUR (gene 5329); assay: BSK_4H_uPAR: BioMAP Diversity Plus: 4H Assay for Urokinase-type plasminogen activator receptor (uPAR) Biomarker Activity (AID 2283030); conditions: primary human endothelial cells (HUVEC); actives raise or lower the signal
Method in brief: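 Chemicals are dosed onto human vascular endothelial primary cells (umbilical vein). After 24 h, uPAR is read by ELISA. Gain or loss of signal is fitted relative to DMSO.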

[10] = read-out: Vascular endothelial growth factor receptor 2 (Homo sapiens) (UniProt P35968); assay: BSK_4H_VEGFRII: BioMAP Diversity Plus: 4H Assay for Vascular endothelial growth factor receptor 2 (VEGFR2) Biomarker Activity (AID 2283031); conditions: primary human endothelial cells (HUVEC); actives raise or lower the signal
Method in brief: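 VEGFRII levels on human vascular endothelial primary cells were determined by ELISA at 24 hours post-dosing, with gain- or loss-of-signal fitted against DMSO controls.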

[11] = read-out: Human Leukocyte Antigen - DR isotype (HLADR), HLA-DRA (gene 3122); assay: BSK_BE3C_HLADR: BioMAP Diversity Plus: BE3C Assay for Human Leukocyte Antigen - DR isotype (HLADR) Biomarker Activity (AID 2283032); conditions: primary human bronchial epithelial cells; actives raise or lower the signal
Method in brief: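 ELISA read-out of HLA-DR on human lung bronchial epithelial primary cells, measured 24 h post-dosing. Both increases and decreases were scored relative to DMSO vehicle.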

[12] = read-out: Vascular cell adhesion molecule 1 (VCAM1), VCAM1 (gene 7412); assay: BSK_4H_VCAM1: BioMAP Diversity Plus: 4H Assay for Vascular cell adhesion molecule 1 (VCAM1) Biomarker Activity (AID 2283033); conditions: primary human endothelial cells (HUVEC); actives raise or lower the signal
Method in brief: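 ELISA read-out of VCAM-1 on human umbilical vein endothelium 24 hours after chemical dosing; gain or loss of signal was fitted relative to DMSO, with sulforhodamine B staining of parallel cultures flagging overt cytotoxicity.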

[13] = read-out: Interferon-gamma inducible Protein 10 (IP10), CXCL10 (gene 3627); assay: BSK_BE3C_IP10: BioMAP Diversity Plus: BE3C Assay for Interferon-gamma inducible Protein 10 (IP10) Biomarker Activity (AID 2283034); conditions: primary human bronchial epithelial cells; actives raise or lower the signal
Method in brief: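 Chemical is dosed onto human lung bronchial epithelial primary cells, cultures are incubated 24 h, and IP-10 is then quantified by ELISA. Gain or loss of signal is fitted in both directions relative to DMSO.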

[14] = read-out: Monokine induced gamma interferon (MIG), CXCL9 (gene 4283); assay: BSK_BE3C_MIG: BioMAP Diversity Plus: BE3C Assay for Monokine induced gamma interferon (MIG) Biomarker Activity (AID 2283035); conditions: primary human bronchial epithelial cells; actives raise or lower the signal;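 also: MIG protein measured by ELISA in BE3C cultures after 24 h of dosing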
Method in brief: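 Primary human bronchial epithelial cells treated for 24 h; MIG levels measured by ELISA, fitted bidirectionally versus DMSO. Parallel SRB total-protein staining assessed cytotoxicity.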

[15] = read-out: Transforming growth factor beta 1 (TGFb1), TGFB1 (gene 7040); assay: BSK_BE3C_TGFb1: BioMAP Diversity Plus: BE3C Assay for Transforming growth factor beta 1 (TGFb1) Biomarker Activity (AID 2283036;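 also: TGF-b1 protein level measured by ELISA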); conditions: primary human bronchial epithelial cells; actives raise or lower the signal
Method in brief: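 Primary human lung bronchial epithelial cells; compound exposure 24 h; TGF-b1 by ELISA; bidirectional fit, DMSO baseline. Parallel SRB total-protein staining for cytotoxicity.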

[16] = read-out: Plasminogen activator inhibitor-1 (PAI1), SERPINE1 (gene 5054); assay: BSK_BE3C_PAI1: BioMAP Diversity Plus: BE3C Assay for Plasminogen activator inhibitor-1 (PAI1) Biomarker Activity (AID 2283037); conditions: primary human bronchial epithelial cells; actives raise or lower the signal
Method in brief: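 Primary human lung bronchial epithelial cells; chemical dosing; 24 h; PAI-1 measured by ELISA; bidirectional fit referenced to DMSO as negative control.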

[17] = read-out: urokinase plasminogen activator (uPA), PLAU (gene 5328); assay: BSK_BE3C_uPA: BioMAP Diversity Plus: BE3C Assay for urokinase plasminogen activator (uPA) Biomarker Activity (AID 2283038); conditions: primary human bronchial epithelial cells; actives raise or lower the signal;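 also: uPA protein level quantified by ELISA in cell cultures; uPA read one day after compound addition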
Method in brief: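 Measured by ELISA: uPA from human primary bronchial epithelial cells 24 h after chemical treatment. Values derive from bidirectional curve fitting with DMSO serving as negative control. Total protein by SRB staining in parallel wells flagged overt cytotoxicity.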

[18] = read-out: Urokinase-type plasminogen activator receptor (uPAR), PLAUR (gene 5329); assay: BSK_BE3C_uPAR: BioMAP Diversity Plus: BE3C Assay for Urokinase-type plasminogen activator receptor (uPAR) Biomarker Activity (AID 2283039); conditions: primary human bronchial epithelial cells; actives raise or lower the signal
Method in brief: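 Human bronchial epithelial primary cells; chemical exposure 24 h; uPAR by ELISA; bidirectional fit vs DMSO control.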

[19] = read-out: Interleukin-6 (IL6), IL6 (gene 3569); assay: BSK_CASM3C_IL6: BioMAP Diversity Plus: CASM3C Assay for Interleukin-6 (IL6) Biomarker Activity for (AID 2283040); conditions: primary human coronary artery smooth muscle cells; actives raise or lower the signal
[20] = BSK_3C_Vis: BioMAP Diversity Plus: 3C Assay for Morphology Visualization (AID 2283025); conditions: primary human endothelial cells (HUVEC);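 also: light microscopy image of cell morphology used as background control; fitted both ways so gain or loss versus DMSO counts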
Method in brief: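 Chemicals were added to primary human umbilical vein endothelium, cells were incubated 24 h, and morphology was then visualized by light microscopy. Gain or loss of signal was fitted bidirectionally relative to DMSO.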

Measured: AC50

Sequence of human Vitamin D Receptor (VDR), VDR (gene 7421) (P11473 whole entry, looked up, the tested form may be a part): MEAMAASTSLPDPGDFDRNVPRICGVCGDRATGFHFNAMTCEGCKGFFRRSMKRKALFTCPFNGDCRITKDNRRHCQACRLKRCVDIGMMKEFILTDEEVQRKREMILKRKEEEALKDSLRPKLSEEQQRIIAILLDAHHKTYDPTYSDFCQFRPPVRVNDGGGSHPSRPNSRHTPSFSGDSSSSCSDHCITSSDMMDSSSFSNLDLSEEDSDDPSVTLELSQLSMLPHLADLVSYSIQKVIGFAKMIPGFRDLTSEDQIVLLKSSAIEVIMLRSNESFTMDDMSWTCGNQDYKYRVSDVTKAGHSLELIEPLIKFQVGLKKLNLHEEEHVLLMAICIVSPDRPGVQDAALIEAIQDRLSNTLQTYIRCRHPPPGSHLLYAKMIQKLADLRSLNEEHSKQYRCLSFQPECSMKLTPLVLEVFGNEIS

COC(=O)NC(=S)Nc1ccccc1NC(=S)NC(=O)OC
active: [8] 10.8 µM | [12] 0.312 µM | [18] 1.46 µM
not listed: [20]
inactive: all other assays above

CCOc1nc(F)cc2nc(S(=O)(=O)Nc3c(Cl)cccc3Cl)nn12
active: [11] 27.9 µM | [13] 31.4 µM | [16] 20.9 µM
not listed: [7] | [20]
inactive: all other assays above

CSC(=O)c1c(C(F)F)nc(C(F)(F)F)c(C(=O)SC)c1CC(C)C
active: [3] 14.6 µM | [4] 6.22 µM | [20] 13.7 µM | [5] 15 µM | [6] 25.7 µM | [19] 3.97 µM
not listed: [7] | [8] | [9]
inactive: all other assays above

CCOP(=O)(OCC)Oc1nc(Cl)c(Cl)cc1Cl
active: [3] 28.8 µM | [20] 16.3 µM | [5] 18.5 µM | [6] 12.4 µM | [7] 4.23 µM | [9] 12 µM | [12] 26.7 µM | [13] 23.9 µM | [18] 9.84 µM
not listed: [2]
inactive: all other assays above

CC1(C)CCC(=Cc2ccc(Cl)cc2)C1(O)Cn1cncn1 (stereo not given)
active: [6] 0.803 µM
not listed: [8] | [20]
inactive: all other assays above

Cn1c(-c2ccccc2)cc(-c2ccccc2)[n+]1C
active: [20] 9.8 µM | [6] 1.65 µM | [11] 3.97 µM
not listed: [13]
inactive: all other assays above

Reference: PubChem BioAssay (EPA / NIEHS)
